Experimental data from article PMC5700166.

Assays:
Experiment in all cases: protein-binding microarray (PBM); PBM: ~300 nM protein, 6 mM HEPES pH 7.8, 80 mM KCl, 0.5 mM EDTA, 0.5 mM EGTA, 6% glycerol, 35 ng/ul poly-dIdC, 1% milk, 1 h, room temperature; Ap Aiptasia and Nv Nematostella (sea anemones) / Co Capsaspora / Aq Amphimedon (sponge) / Dm Drosophila / Hu human; RHD is the Rel homology domain; high values mean tight binding
Details in all cases: dsDNA, one strand shown
GST-Ap-NF-kB RHD = target: T1, GST-Ap-NF-kB RHD (Exaiptasia pallida (Aiptasia), UniProt A0A913YAJ5 2-422)
T1 sequence: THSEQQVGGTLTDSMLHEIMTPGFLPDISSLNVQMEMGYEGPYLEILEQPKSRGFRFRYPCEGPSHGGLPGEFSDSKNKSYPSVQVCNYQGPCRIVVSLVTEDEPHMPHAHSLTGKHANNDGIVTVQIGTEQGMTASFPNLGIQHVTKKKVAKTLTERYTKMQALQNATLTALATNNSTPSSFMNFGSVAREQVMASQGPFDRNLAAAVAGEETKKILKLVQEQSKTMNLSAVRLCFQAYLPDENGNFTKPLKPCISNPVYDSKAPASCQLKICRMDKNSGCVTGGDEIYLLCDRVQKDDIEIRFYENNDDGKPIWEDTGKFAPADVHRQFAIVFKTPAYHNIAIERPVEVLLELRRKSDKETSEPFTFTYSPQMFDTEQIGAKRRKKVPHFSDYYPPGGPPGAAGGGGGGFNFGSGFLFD

[1] = target: T2, GST-Nv-NF-kB (Cys allele) (Nematostella vectensis, UniProt E5G601 2-411)
T2 sequence: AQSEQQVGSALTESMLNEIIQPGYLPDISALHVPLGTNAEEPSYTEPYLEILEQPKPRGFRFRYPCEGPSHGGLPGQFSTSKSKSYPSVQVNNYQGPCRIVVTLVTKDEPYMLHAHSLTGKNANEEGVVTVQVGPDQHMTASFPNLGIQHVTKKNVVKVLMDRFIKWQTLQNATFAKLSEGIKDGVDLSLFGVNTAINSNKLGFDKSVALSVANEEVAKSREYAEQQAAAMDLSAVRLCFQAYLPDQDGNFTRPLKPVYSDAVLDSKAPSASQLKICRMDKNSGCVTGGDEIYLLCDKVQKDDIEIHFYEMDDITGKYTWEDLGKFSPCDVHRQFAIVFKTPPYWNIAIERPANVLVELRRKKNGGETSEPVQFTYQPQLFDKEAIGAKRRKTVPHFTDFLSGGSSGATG

GST-Co-NF-kB = target: T3, GST-Co-NF-kB (Capsaspora owczarzaki, UniProt F1ARL5 200-546)
T3 sequence: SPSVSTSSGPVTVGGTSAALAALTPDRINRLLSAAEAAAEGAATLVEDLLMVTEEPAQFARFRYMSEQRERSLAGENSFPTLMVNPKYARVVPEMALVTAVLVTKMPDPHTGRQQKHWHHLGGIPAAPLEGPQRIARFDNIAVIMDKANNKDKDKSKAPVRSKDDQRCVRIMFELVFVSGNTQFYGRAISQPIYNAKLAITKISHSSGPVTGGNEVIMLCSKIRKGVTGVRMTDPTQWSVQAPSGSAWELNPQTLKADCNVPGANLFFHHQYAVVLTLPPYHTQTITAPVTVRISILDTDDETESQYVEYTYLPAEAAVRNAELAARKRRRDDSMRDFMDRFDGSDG

GST-Dm-Relish = target: T4, GST-Dm-Relish (Drosophila melanogaster, UniProt Q94527 99-473)
T4 sequence: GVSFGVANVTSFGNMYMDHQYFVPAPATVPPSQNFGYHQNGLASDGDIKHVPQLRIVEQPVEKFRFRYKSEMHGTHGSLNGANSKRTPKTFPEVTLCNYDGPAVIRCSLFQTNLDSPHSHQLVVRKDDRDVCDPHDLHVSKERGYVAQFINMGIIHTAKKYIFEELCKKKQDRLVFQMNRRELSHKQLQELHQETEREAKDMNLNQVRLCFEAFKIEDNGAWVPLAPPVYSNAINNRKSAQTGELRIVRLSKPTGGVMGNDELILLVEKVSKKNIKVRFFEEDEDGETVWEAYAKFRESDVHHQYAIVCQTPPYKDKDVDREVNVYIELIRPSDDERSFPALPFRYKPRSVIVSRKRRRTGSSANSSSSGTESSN

GST-Aq-NF-kB = target: T5, GST-Aq-NF-kB (Amphimedon queenslandica, UniProt A9Y5G7 2-389)
T5 sequence: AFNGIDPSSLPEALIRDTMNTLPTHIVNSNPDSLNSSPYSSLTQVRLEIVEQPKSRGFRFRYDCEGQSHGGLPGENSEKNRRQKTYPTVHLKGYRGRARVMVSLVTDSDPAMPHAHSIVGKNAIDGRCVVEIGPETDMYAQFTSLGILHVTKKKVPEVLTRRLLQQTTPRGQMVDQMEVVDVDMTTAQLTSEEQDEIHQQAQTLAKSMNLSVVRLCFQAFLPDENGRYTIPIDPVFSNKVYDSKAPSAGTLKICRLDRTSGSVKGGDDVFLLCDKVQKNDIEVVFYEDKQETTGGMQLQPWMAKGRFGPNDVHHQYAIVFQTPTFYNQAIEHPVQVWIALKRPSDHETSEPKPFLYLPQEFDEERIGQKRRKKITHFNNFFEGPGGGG

Row | Sequence | binding signal (GST-Ap-NF-kB RHD) | binding signal [1] | binding signal (GST-Co-NF-kB) | binding signal (GST-Dm-Relish) | binding signal (GST-Aq-NF-kB)
1 | CCGATTAACATCAAGGCATTCCCTGATGTTAATCGGGTCTTGATTCGCTTGACGCTGCTG | 1.97 z-score | 2.56 z-score | 1.94 z-score | 2.53 z-score | 3.27 z-score
2 | CCGATTAACATCAAAAATTGCCCTGATGTTAATCGGGTCTTGATTCGCTTGACGCTGCTG | 1.25 z-score | 1.84 z-score | 1.78 z-score | 1.5 z-score | 2.99 z-score
3 | CCGATTAACATCACCCAGTTCCCTGATGTTAATCGGGTCTTGATTCGCTTGACGCTGCTG | 1.22 z-score | 1.21 z-score | 1.44 z-score | – | 1.7 z-score
4 | CCGATTAACATCAATACACCCCCTGATGTTAATCGGGTCTTGATTCGCTTGACGCTGCTG | 3.75 z-score | 2.95 z-score | 4.19 z-score | 3.33 z-score | 3.5 z-score
5 | CCGATTAACATCACATATACCCCTGATGTTAATCGGGTCTTGATTCGCTTGACGCTGCTG | 3.26 z-score | 1.78 z-score | 4.3 z-score | 1.34 z-score | 2.28 z-score
6 | CCGATTAACATCAGGGAAACCACTGATGTTAATCGGGTCTTGATTCGCTTGACGCTGCTG | 3.4 z-score | 4.47 z-score | 3.12 z-score | 8.4 z-score | 6.48 z-score
7 | CCGATTAACATCAAATTCCCACTTGATGTTAATCGGGTCTTGATTCGCTTGACGCTGCTG | 2.15 z-score | 4.13 z-score | 2.26 z-score | 4.38 z-score | 2.47 z-score
8 | CCGATTAACATCAGGCTATCCCCTGATGTTAATCGGGTCTTGATTCGCTTGACGCTGCTG | 4.44 z-score | 3.67 z-score | 2.18 z-score | 3.3 z-score | 4.81 z-score
9 | CCGATTAACATCAAATGACCCCCTGATGTTAATCGGGTCTTGATTCGCTTGACGCTGCTG | 4.25 z-score | 2.8 z-score | 2.98 z-score | 3.27 z-score | 4.02 z-score
10 | CCGATTAACATCAGGCATTCCCATGATGTTAATCGGGTCTTGATTCGCTTGACGCTGCTG | 1.57 z-score | 2 z-score | 1.54 z-score | 3.64 z-score | 2.75 z-score
11 | CCGATTAACATCAAGAATTCCCATGATGTTAATCGGGTCTTGATTCGCTTGACGCTGCTG | 4.1 z-score | 5.41 z-score | 3.48 z-score | 4.5 z-score | 4.33 z-score
12 | CCGATTAACATCAAGGGGGGAGATGATGTTAATCGGGTCTTGATTCGCTTGACGCTGCTG | 5.84 z-score | 5.1 z-score | 6.56 z-score | 2.93 z-score | 4.98 z-score
13 | CCGATTAACATCAGGGAAATAACTGATGTTAATCGGGTCTTGATTCGCTTGACGCTGCTG | 2.57 z-score | 4.77 z-score | 3.96 z-score | 4.51 z-score | 6.11 z-score
14 | CCGATTAACATCAATATTTCCCATGATGTTAATCGGGTCTTGATTCGCTTGACGCTGCTG | 2.29 z-score | 3.85 z-score | 5.1 z-score | 1.61 z-score | 3.82 z-score
15 | CCGATTAACATCAGGGTGTTTTATGATGTTAATCGGGTCTTGATTCGCTTGACGCTGCTG | 2.75 z-score | 2.67 z-score | 1.55 z-score | 3.11 z-score | 4.69 z-score
16 | CCGATTAACATCAGGGGGAGAGATGATGTTAATCGGGTCTTGATTCGCTTGACGCTGCTG | 3.84 z-score | 3.66 z-score | 5.69 z-score | 1.45 z-score | 3.54 z-score
17 | CCGATTAACATCAAGGATTCCCGTGATGTTAATCGGGTCTTGATTCGCTTGACGCTGCTG | 2.73 z-score | 3.43 z-score | 3.1 z-score | 6.9 z-score | 3.92 z-score
18 | CCGATTAACATCAGGACTGTCCCTGATGTTAATCGGGTCTTGATTCGCTTGACGCTGCTG | 4.85 z-score | 5.38 z-score | 1.21 z-score | 3.04 z-score | 7.35 z-score
19 | CCGATTAACATCACGTAAATCCCTGATGTTAATCGGGTCTTGATTCGCTTGACGCTGCTG | 2.65 z-score | 2.8 z-score | 1.01 z-score | 7.13 z-score | 3.3 z-score
20 | CCGATTAACATCAATTTTTCCCATGATGTTAATCGGGTCTTGATTCGCTTGACGCTGCTG | 2.62 z-score | 4.2 z-score | 5.21 z-score | 1.64 z-score | 3.27 z-score
21 | CCGATTAACATCAGGGAAAATGATGATGTTAATCGGGTCTTGATTCGCTTGACGCTGCTG | 2.8 z-score | 4.26 z-score | 3.42 z-score | 1.15 z-score | 3.05 z-score
22 | CCGATTAACATCAGAGTCCCCCCTGATGTTAATCGGGTCTTGATTCGCTTGACGCTGCTG | 5.97 z-score | 5.02 z-score | 7.33 z-score | 5.14 z-score | 4.89 z-score
23 | CCGATTAACATCAGGGGGTTACATGATGTTAATCGGGTCTTGATTCGCTTGACGCTGCTG | 6.46 z-score | 4.25 z-score | 3.27 z-score | 6.42 z-score | 4.89 z-score
24 | CCGATTAACATCAAAAACTACCCTGATGTTAATCGGGTCTTGATTCGCTTGACGCTGCTG | 4.12 z-score | 3.21 z-score | 3.13 z-score | 5.43 z-score | 4.72 z-score
25 | CCGATTAACATCAGGGAGGGTAATGATGTTAATCGGGTCTTGATTCGCTTGACGCTGCTG | 2.31 z-score | 2.15 z-score | 1.71 z-score | 1.12 z-score | 2.39 z-score
26 | CCGATTAACATCAGGCCGTCCCCTGATGTTAATCGGGTCTTGATTCGCTTGACGCTGCTG | 4.92 z-score | 4.47 z-score | 1.48 z-score | 5.02 z-score | 5.74 z-score
27 | CCGATTAACATCACCGATTTCCCTGATGTTAATCGGGTCTTGATTCGCTTGACGCTGCTG | 2.92 z-score | 3.79 z-score | 3.27 z-score | 2 z-score | 2.57 z-score
28 | CCGATTAACATCAACGTATTCCCTGATGTTAATCGGGTCTTGATTCGCTTGACGCTGCTG | 3.17 z-score | 2.78 z-score | 2.86 z-score | 1.41 z-score | 1.85 z-score
